From the supplement of paper PMC10681739

target: RUNX1 (UniProt Q01196); assay: RUNX1 binding intensity (PBM fluorescence), RUNX1 alone (arbitrary fluorescence units); higher = stronger binding; conditions: RUNX1 concentration 2 nM; ETS1 concentration 0 nM
Procedure: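 Cooperative gcPBM on 36-bp genomic probes with neighbouring ETS1 and RUNX1 sites. Recombinant human RUNX1 (2 nM) was incubated alone or with ETS1 (25 nM) and detected with anti-RUNX1 antibody plus Alexa488 secondary. Values are medians over 4 replicate spots; the RUNX1+ETS1 data were normalised to the RUNX1-only data. The probes sit in constant array flanks that are not printed.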
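Wherever RUNX1 binding intensity (PBM fluorescence), RUNX1 alone is given: Full-length recombinant human RUNX1 bound to double-stranded 36-bp genomic probes on a high-density microarray, scored as Alexa488 fluorescence per spot via anti-RUNX1 antibody, median of four replicate spots.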

RUNX1, sequence (Q01196 whole entry): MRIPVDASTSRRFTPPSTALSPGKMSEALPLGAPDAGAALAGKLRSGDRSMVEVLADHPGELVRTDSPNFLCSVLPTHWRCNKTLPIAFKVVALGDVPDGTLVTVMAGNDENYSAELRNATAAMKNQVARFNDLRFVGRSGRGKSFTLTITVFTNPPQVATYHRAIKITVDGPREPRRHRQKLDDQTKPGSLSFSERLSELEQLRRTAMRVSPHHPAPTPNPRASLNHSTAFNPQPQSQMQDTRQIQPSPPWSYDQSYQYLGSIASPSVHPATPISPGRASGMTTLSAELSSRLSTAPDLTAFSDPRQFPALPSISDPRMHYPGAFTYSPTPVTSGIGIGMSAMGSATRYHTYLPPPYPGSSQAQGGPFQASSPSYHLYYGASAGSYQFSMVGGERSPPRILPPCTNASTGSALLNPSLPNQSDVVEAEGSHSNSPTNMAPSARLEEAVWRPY

Row | Sequence | RUNX1 binding intensity
1 | GCTTCTGAGGAAGTGCGTTCTGTGGGTAGGTGGAGT | 834
2 | ATCAGTCAACTTCCCCCACTCCCTCCCACAAAGAAA | 1400
3 | TGGCTGTCACTTCCTGTCCCACTGTGGTTCCTGGGA | 763
4 | TTGTCACGTCCGGCACGCCGCGAACCGCAAGGAACC | 1270
5 | GTCCCACGCGACTTCCTGCGGGAAACATGGCGGCAT | 771
6 | GGAGGGGAGCAGGAAGCTGAGGTTTTGTGAGTCAGA | 753

target: T1, ETS1 (UniProt P14921); assay: ETS1 binding intensity (PBM fluorescence) in presence of RUNX1, normalised to ETS1-only experiment (arbitrary fluorescence units); higher = stronger binding; conditions: ETS1 concentration 1 nM; RUNX1 concentration 25 nM
T1 sequence: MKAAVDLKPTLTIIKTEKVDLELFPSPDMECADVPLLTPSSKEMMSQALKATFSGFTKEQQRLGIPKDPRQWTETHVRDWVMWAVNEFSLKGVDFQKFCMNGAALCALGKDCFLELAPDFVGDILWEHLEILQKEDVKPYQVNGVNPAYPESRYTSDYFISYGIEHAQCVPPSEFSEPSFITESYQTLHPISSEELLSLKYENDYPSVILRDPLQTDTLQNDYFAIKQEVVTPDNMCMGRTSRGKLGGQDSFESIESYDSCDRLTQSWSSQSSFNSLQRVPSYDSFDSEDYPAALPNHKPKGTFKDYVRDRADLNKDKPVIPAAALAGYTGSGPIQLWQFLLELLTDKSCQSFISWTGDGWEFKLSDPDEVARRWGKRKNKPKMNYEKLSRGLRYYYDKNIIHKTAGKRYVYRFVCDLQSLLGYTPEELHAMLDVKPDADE

Row | Sequence | ETS1 binding intensity
7 | GCTTCTGAGGAAGTGCGTTCTGTGGGTAGGTGGAGT | 1000
8 | CTCTTCTTCAGGGTTTCCTGTGGGTACACTGAGAAC | 602
9 | TGGGGTGGGGTGGGAAGTGCCAGCGGTCTGGGTGTC | 486
10 | CGGCACCCTCCTTCCTCCCTGCCAACCGCCTCCACC | 696
11 | ATTCTGCATCCTGTGCTCTTTCCATGAGACCACAAA | 754
12 | GGTGCCAAGGGCAGAGGATGTGGTGAGGTGTGGAGG | 4410
13 | TTTTCCCACTTCCTAGGTTGTGGTGGGGATTACACA | 571
14 | ACCCAGGGGACTTCCTGGCTCAGTGCCACAACCCAG | 393
15 | GCAGGAAACGCTTTCTTAACACTATGTGGGTGAGGT | 691
16 | AAAACGCGGAAATACGGTGGCTGCGGCCCGCGGGCA | 573
17 | TGCTCCACTCGGAAGTGGTGCCGCAGCTCTTCGATG | 800
18 | ATCAGTCAACTTCCCCCACTCCCTCCCACAAAGAAA | 979
19 | ACGCCGCGCATCCGCGCTTTACGGCGGCCGCAAAAT | 563
20 | TGGCTGTCACTTCCTGTCCCACTGTGGTTCCTGGGA | 5740
21 | AAAGGGAAGTTGGCGGGAGTTCAAAACCACCGGGGC | 494
22 | CCATGAGGAGGGAGGAAATAGTGGTACGAGGGCTGC | 1040
23 | CAGCCCTAGCGAGTTTCCTGCGGGGAAGGGCATTCC | 480
24 | CCTGTTCCGGGCTCCGTACACCCAGGCCCGCAGCTG | 494
25 | GGTCACATCCTTTCCCTTCTGTGTCTCAGCCGCAGT | 449
26 | TTGTCACGTCCGGCACGCCGCGAACCGCAAGGAACC | 1800

Row | Sequence | ETS1 binding intensity
27 | TGAAGTTCAGGGGGAAGTGGTTAGAGTCCCTGCGAG | 674
28 | CCTCATTTCCGGGCTGTTTGCGCGCAAGCCCACATC | 968
29 | GTCCCACGCGACTTCCTGCGGGAAACATGGCGGCAT | 1820
30 | CCTCTCAACAGCATTTCCTGGTGGTCAGATATCTGA | 587
31 | CGCCGGACGTAGTGACGTAGCGCGCAGCCGCAGCGG | 476
32 | GGCCTTCTGCCTACATCCTGCGGCGCCCGCGACCCG | 593
33 | CAAAGGGGAACGAGGAAACCGCCAGGGGCGGGGCGG | 475
34 | AGCGCTTCCCCTTCCGCTGCCGCAGCCGCCGCCTCC | 466
35 | TCTGAGAATGCAGGATATGTGTGTGGTCTCTAGTCA | 1510
36 | GTATTTATTTCCTCTTCGAAGAAATGCGGGGGTGCC | 438
37 | CTAAGTGCTCTTCCTGCCAACCTGTGGGCGCCTGGC | 686
38 | CTGGCAGGCCTCACTTCCTCACCACATGGCCCTCCC | 640
39 | CTGCGTCCCGGAAGGAGCGAGCTTGCGGAGCGTGAA | 542
40 | ATAGTCACCGTTCCGGCCCTCCTCCACCGCACTTCT | 578
41 | GCAGCCAGGGTAGGAAGTGGTAAGACCTCCCTGTGA | 1230
42 | CCATGCGCTGCTTCCTTCCACTTACCGCCCTCGCAC | 331
43 | AGGGAAGCGGCGGCGGAAGCCCCGCAGGAGGCCGGC | 932
44 | GCGCACGCGCGTTGTTTCCGCGGTAGTCAGGGCAGT | 364
45 | TCAAGAGGGTGTGGAGGAAGTGGGTTACAAGCACTT | 1940
46 | GGAGGGGAGCAGGAAGCTGAGGTTTTGTGAGTCAGA | 2490
